# Source: PubChem BioAssay (EPA / NIEHS)
# Activity calls are given as the source filed them. How the source made its calls: active means hit-call score of the fitted dose curve at least 0.9, where 1 is the maximum; inactive means score below 0.9.
# Tests used:
# Settings in all cases: mRNA level, 48 h; actives raise or lower the signal
# [1] = read-out: ATP-citrate lyase (ACLY), ACLY (gene 47); assay: LTEA_HepaRG_ACLY: Life Technologies and Expression Analysis (LTEA) Assay for ATP-citrate lyase (ACLY) using HepaRG (AID 2283466)
# Method in brief: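 Differentiated human HepaRG cells in serum-free induction medium exposed 48 h, in duplicate, to eight half-log concentrations from 100 uM top in 0.5% DMSO; ACLY mRNA measured by qRT-PCR, normalized to ACTB, GAPDH, POLR2A, fitted bidirectionally versus DMSO.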
# [2] = read-out: Peroxisomal acyl-coenzyme A oxidase 1 (ACOX1) gene, ACOX1 (gene 51); assay: LTEA_HepaRG_ACOX1: Life Technologies and Expression Analysis (LTEA) Assay for Peroxisomal acyl-coenzyme A oxidase 1 (ACOX1) gene using HepaRG (AID 2283467)
# Method in brief: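 Differentiated human HepaRG cells were exposed in duplicate for 48 h in serum-free induction medium to eight half-log concentrations up to 100 uM in 0.5% DMSO. ACOX1 mRNA was then quantified by TaqMan qRT-PCR, normalized to ACTB, GAPDH and POLR2A.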
# [3] = read-out: Alkaline Phosphatase, Placental (ALPP) gene, ALPP (gene 250); assay: LTEA_HepaRG_ALPP: Life Technologies and Expression Analysis (LTEA) Assay for Alkaline Phosphatase, Placental (ALPP) gene using HepaRG (AID 2283468)
# Method in brief: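 Differentiated human HepaRG cells were plated and cultured 48 h, then exposed in duplicate for 48 h in serum-free induction medium to eight half-log concentrations from 100 uM in 0.5% DMSO. ALPP mRNA was measured by TaqMan qRT-PCR, normalized to ACTB, GAPDH, POLR2A.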
# [4] = read-out: Bcl-2 (BAD) gene, BAD (gene 572); assay: LTEA_HepaRG_BAD: Life Technologies and Expression Analysis (LTEA) Assay for Bcl-2 (BAD) gene using HepaRG (AID 2283469)
# Method in brief: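 Differentiated human HepaRG cells in serum-free induction medium were exposed in duplicate for 48 h to eight concentrations (top 100 uM, half-log steps, 0.5% DMSO). BAD mRNA was quantified by qRT-PCR normalised to ACTB, GAPDH and POLR2A, with bidirectional fitting versus DMSO.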
# [5] = read-out: Bcl-2 (BAX) gene, BAX (gene 581); assay: LTEA_HepaRG_BAX: Life Technologies and Expression Analysis (LTEA) Assay for Bcl-2 (BAX) gene using HepaRG (AID 2283470)
# Method in brief: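 Concentration-response endpoint fitted in both directions relative to 0.5% DMSO vehicle. Human HepaRG cultures receive test chemicals for 48 h at up to 100 uM; BAX mRNA is quantified by qRT-PCR against housekeeping genes.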
# [6] = read-out: adenosine kinase (ADK) gene, ADK (gene 132); assay: LTEA_HepaRG_ADK: Life Technologies and Expression Analysis (LTEA) Assay for adenosine kinase (ADK) gene using HepaRG (AID 2283471)
# Method in brief: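 HepaRG (human liver), 48 h chemical exposure, 8-pt half-log series, top 100 uM, 0.5% DMSO vehicle. Readout: ADK mRNA by qRT-PCR vs housekeeping genes; bidirectional curve fit relative to DMSO baseline.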
# [7] = read-out: Alpha-fetoprotein (AFP) gene, AFP (gene 174); assay: LTEA_HepaRG_AFP: Life Technologies and Expression Analysis (LTEA) Assay for Alpha-fetoprotein (AFP) gene using HepaRG (AID 2283472)
# Method in brief: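 After a 48 h plating period, cells are moved to serum-free induction medium and dosed in duplicate (100 uM maximum, half-log dilutions, 0.5% DMSO) for another 48 h. Total RNA goes to TaqMan qRT-PCR; AFP signal is housekeeping-normalized.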
# BCL2L11 (gene 10018) = assay: LTEA_HepaRG_BCL2L11: Life Technologies and Expression Analysis (LTEA) Assay for Bcl-2 (BCL2L11) gene using HepaRG (AID 2283473)
# Method in brief: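 Differentiated human HepaRG cells in serum-free induction medium were exposed in duplicate for 48 h to eight concentrations (top 100 uM, half-log steps, 0.5% DMSO). BCL2L11 mRNA was quantified by TaqMan qRT-PCR, normalized to ACTB/GAPDH/POLR2A, bidirectional fit versus DMSO.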
# [8] = read-out: Apolipoprotein A-V (APOA5) gene, APOA5 (gene 116519); assay: LTEA_HepaRG_APOA5: Life Technologies and Expression Analysis (LTEA) Assay for Apolipoprotein A-V (APOA5) gene using HepaRG (AID 2283474)
# Method in brief: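 Differentiated human HepaRG cells were exposed in duplicate for 48 h to eight half-log concentrations from 100 uM in 0.5% DMSO. APOA5 mRNA was quantified by TaqMan qRT-PCR, normalized to ACTB, GAPDH and POLR2A, and fitted bidirectionally against DMSO.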
# [9] = read-out: Apoptosis regulator Bcl-2 (Homo sapiens) (UniProt P10415); assay: LTEA_HepaRG_BCL2: Life Technologies and Expression Analysis (LTEA) Assay for Bcl-2 gene using HepaRG (AID 2283475)
# Method in brief: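 Expression change of BCL2 mRNA in HepaRG after 48 h dosing, quantified by TaqMan qRT-PCR against three endogenous controls. Concentration-response used eight points up to 100 uM, vehicle 0.5% DMSO.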
# Apoptosis regulator Bcl-2 (Homo sapiens), sequence (P10415 whole entry, looked up): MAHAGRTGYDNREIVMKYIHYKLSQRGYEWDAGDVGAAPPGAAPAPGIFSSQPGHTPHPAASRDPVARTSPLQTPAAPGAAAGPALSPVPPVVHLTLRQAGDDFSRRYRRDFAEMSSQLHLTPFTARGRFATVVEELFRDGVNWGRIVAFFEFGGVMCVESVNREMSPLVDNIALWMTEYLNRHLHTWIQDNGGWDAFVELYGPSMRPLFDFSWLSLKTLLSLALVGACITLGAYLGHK
smiles,measurement,setting,value
O=C(Nc1ccccc1)c1ccccc1I,outcome,[1],inactive
same,outcome,[2],inactive
same,outcome,[3],inactive
same,outcome,[4],inactive
same,outcome,[5],inactive
same,outcome,[6],inactive
same,AC50,[7],50 µM (active)
same,outcome,BCL2L11 (gene 10018),inactive
Nc1ccc([N+](=O)[O-])cc1,outcome,[1],inactive
same,outcome,[2],inactive
same,outcome,[3],inactive
same,outcome,[4],inactive
same,outcome,[5],inactive
same,outcome,[6],inactive
same,outcome,[7],inactive
same,outcome,BCL2L11 (gene 10018),inactive
c1ccc(NNc2ccccc2)cc1,outcome,[1],inactive
same,outcome,[2],inactive
same,outcome,[3],inactive
same,outcome,[4],inactive
same,outcome,[5],inactive
same,outcome,[6],inactive
same,outcome,[7],inactive
same,outcome,BCL2L11 (gene 10018),inactive
O=Cc1ccco1,outcome,[1],inactive
same,outcome,[2],inactive
same,outcome,[3],inactive
same,outcome,[4],inactive
same,outcome,[5],inactive
same,outcome,[6],inactive
same,outcome,[7],inactive
N#CC(Br)(Br)C(N)=O,outcome,[1],inactive
same,outcome,[2],inactive
same,outcome,[3],inactive
same,outcome,[4],inactive
same,outcome,[5],inactive
same,outcome,[6],inactive
same,outcome,[7],inactive
same,outcome,BCL2L11 (gene 10018),inactive
Cc1ccc(N=C=O)cc1N=C=O,AC50,[1],12.5 µM (active)
same,outcome,[2],inactive
same,outcome,[3],inactive
same,outcome,[4],inactive
same,outcome,[5],inactive
same,outcome,[6],inactive
same,AC50,[7],50 µM (active)
same,outcome,BCL2L11 (gene 10018),inactive
same,outcome,[8],inactive
Clc1ccc(C(c2ccc(Cl)cc2)C(Cl)Cl)cc1,outcome,[1],inactive
same,outcome,[2],inactive
same,AC50,[3],50 µM (active)
same,outcome,[4],inactive
same,outcome,[5],inactive
same,outcome,[6],inactive
same,AC50,[7],14 µM (active)
same,outcome,BCL2L11 (gene 10018),inactive
same,outcome,[9],inactive
c1ccc(N=Nc2ccccc2)cc1,outcome,[1],inactive
same,outcome,[2],inactive
same,outcome,[3],inactive
same,outcome,[4],inactive
same,outcome,[5],inactive
same,outcome,[6],inactive
same,outcome,[7],inactive
same,outcome,BCL2L11 (gene 10018),inactive
same,outcome,[8],inactive
same,outcome,[9],inactive
Cc1ccc(N)c(N)c1,outcome,[1],inactive
same,outcome,[2],inactive
same,outcome,[3],inactive
same,outcome,[4],inactive
same,outcome,[5],inactive
same,outcome,[6],inactive
same,outcome,[7],inactive
same,outcome,BCL2L11 (gene 10018),inactive
same,outcome,[9],inactive
Clc1ccc(Cl)c(Cl)c1,outcome,[1],inactive
same,outcome,[2],inactive
same,AC50,[3],9.92 µM (active)
same,outcome,[4],inactive
same,outcome,[5],inactive
same,outcome,[6],inactive
same,AC50,[7],50 µM (active)
same,outcome,BCL2L11 (gene 10018),inactive
same,AC50,[8],50 µM (active)
same,outcome,[9],inactive
Nc1ccc(N=Nc2ccccc2)cc1,AC50,[1],13.3 µM (active)
same,AC50,[2],14 µM (active)
same,outcome,[3],inactive
same,outcome,[4],inactive
same,AC50,[5],6.31 µM (active)
same,AC50,[6],10.7 µM (active)
same,AC50,[7],20.5 µM (active)
same,AC50,BCL2L11 (gene 10018),17.6 µM (active)
same,outcome,[9],inactive
CC(O)CCO (stereo not drawn),outcome,[1],inactive
same,outcome,[2],inactive
same,outcome,[3],inactive
same,outcome,[4],inactive
same,outcome,[5],inactive
same,outcome,[6],inactive
same,outcome,[7],inactive
same,outcome,BCL2L11 (gene 10018),inactive
same,outcome,[8],inactive
same,outcome,[9],inactive
Cc1ccc(N)cc1,outcome,[1],inactive
same,outcome,[2],inactive
same,outcome,[3],inactive
same,outcome,[4],inactive
same,outcome,[5],inactive
same,outcome,[6],inactive
same,outcome,[7],inactive
same,outcome,BCL2L11 (gene 10018),inactive
same,outcome,[8],inactive
same,outcome,[9],inactive
CO[C@@H]1[C@H](OC(=O)NC(=O)CCl)CC[C@]2(CO2)[C@H]1[C@@]1(C)O[C@@H]1CC=C(C)C,outcome,[1],inactive
same,outcome,[2],inactive
same,outcome,[3],inactive
same,outcome,[4],inactive
same,outcome,[5],inactive
same,outcome,[6],inactive
same,outcome,[7],inactive
same,outcome,BCL2L11 (gene 10018),inactive
same,outcome,[8],inactive
same,outcome,[9],inactive
Oc1ccccc1Cl,outcome,[1],inactive
same,outcome,[2],inactive
same,outcome,[3],inactive
same,outcome,[4],inactive
same,outcome,[5],inactive
same,outcome,[6],inactive
same,outcome,[7],inactive
same,outcome,[8],inactive
COC(=O)c1ccccc1N,outcome,[1],inactive
same,outcome,[2],inactive
same,outcome,[3],inactive
same,outcome,[4],inactive
same,outcome,[5],inactive
same,outcome,[6],inactive
same,outcome,[7],inactive
same,outcome,[8],inactive
c1ccc(C2CO2)cc1 (stereo not drawn),outcome,[1],inactive
same,outcome,[2],inactive
same,outcome,[3],inactive
same,outcome,[4],inactive
same,outcome,[5],inactive
same,outcome,[6],inactive
same,outcome,[7],inactive
same,outcome,[8],inactive
Cc1cc(N=Nc2ccccc2C)ccc1N,AC50,[1],0.387 µM (active)
same,AC50,[2],2.57 µM (active)
same,AC50,[3],12.6 µM (active)
same,outcome,[4],inactive
same,AC50,[5],1.99 µM (active)
same,AC50,[6],4.93 µM (active)
same,AC50,[7],4.69 µM (active)
same,AC50,BCL2L11 (gene 10018),3.13 µM (active)
same,AC50,[8],2.97 µM (active)
same,AC50,[9],78 µM (active)
Clc1ccccc1Cl,outcome,[1],inactive
same,outcome,[2],inactive
same,outcome,[3],inactive
same,outcome,[4],inactive
same,outcome,[5],inactive
same,outcome,[6],inactive
same,outcome,[7],inactive
same,outcome,BCL2L11 (gene 10018),inactive
same,outcome,[8],inactive
same,outcome,[9],inactive
CCCCCOC(=O)c1ccccc1C(=O)OCCCCC,outcome,[1],inactive
same,outcome,[2],inactive
same,outcome,[3],inactive
same,outcome,[4],inactive
same,outcome,[5],inactive
same,outcome,[6],inactive
same,outcome,[7],inactive
same,outcome,BCL2L11 (gene 10018),inactive
same,outcome,[8],inactive
